# Hit rate of the full screen: of about 38,000 compounds, about 1,200 (3.2%) showed an effect of 50% or more. The median lay at about -58%. Only a selection was taken, and strong results are over-represented in it overall.
# System: Plasmodium falciparum
# Experiment: Calibr Malaria Delayed Death Assay SOP
# Assay type: functional, organism-based
# Parameters: scale not given: in the data most compounds retested in dose-response had high values
# Settings: concentration 4.99e-06 (unit not given; other assays of the set use mol/L)
row,Structure (SMILES),Percent Effect [%]
1,CN(CCO)C[C@@H]1CN(C(=O)c2c(F)cccc2Cl)C[C@@H]1CO,-48.12
2,NC(=O)Cn1ccnc1C1CCCN(Cc2ccccc2OC(F)F)C1 (centres undefined),-1.798
3,CN(C)CCn1c2c(ccc1=O)CC(NC(=O)c1cnccn1)CC2.O=C(O)C(F)(F)F (centres undefined),-12.74
4,Cc1nc(C2CCCN2CCCn2c(=O)oc3ccccc32)no1 (centres undefined),-48.08
5,Cc1csc2c(N3CCC(NCCCc4ccncc4)CC3)ncnc12,63.19
6,Cc1csc(C(=O)NCCn2nc(-n3cncn3)ccc2=O)c1,-119.2
7,Cc1cc(NC(=O)N(C)CCN2CCN(c3ccccc3)CC2)on1,-52.94
8,COc1ccccc1N1CCC(CNS(=O)(=O)c2c(C)nn(C)c2C)C1 (centres undefined),-22.9
9,CN(Cc1cc(F)cc2cccnc12)CC1CCN(CCO)CC1,84.26
10,CC(C)[C@@H]1CN(Cc2ccccn2)C[C@H]1NS(=O)(=O)N(C)C,-49.07
11,O=C(COc1ccc(Cl)cc1)N1CCOCC1c1ncon1 (centres undefined),-73.82
12,Cc1noc(C)c1CN1CCO[C@H]2CN(Cc3cnn(C)c3)C[C@H]21.O=C(O)C(F)(F)F.O=C(O)C(F)(F)F,11.54
13,Cn1cc(C(NCCc2ccccn2)c2cccc(F)c2)cn1 (centres undefined),-2.846
14,Cc1ccc(N(CC(=O)N2CCCCC2)C(=O)C2CCCO2)cc1 (centres undefined),-77.19
15,CCN(C(=O)CN1CCCC1c1ccc(OC)cc1)c1ccccc1 (centres undefined),17.94
16,Cc1cnccc1N1CCN(C[C@]2(O)CCCN3CCCC[C@@H]32)CC1,73.88
17,Cc1cc(N2CCOCC2)ccc1NC(C)c1nc(C(C)C)no1 (centres undefined),-4.816
18,CCC(=O)NCC(=O)N(C)C(c1ccc(Cl)cc1)c1cccnc1 (centres undefined),-30.63
19,O=C(NCCC1CCN(CC(F)(F)F)CC1)C1CCCO1 (centres undefined),-133.7
20,CC(=O)NCCN1CCC(c2cccs2)CC1,2.442
21,O=C(c1ccn(-c2ccc(F)cc2)n1)N(CCO)Cc1cccnc1,-20.41
22,CCS(=O)(=O)N1CCc2c(CN3CCOCC3)cncc2C1.Cl.Cl,-14.39

row,Structure (SMILES),Percent Effect [%]
1,CN(C[C@@H]1CCC[C@@H]2CN(Cc3cccnc3)C[C@@H]21)C1CC1.O=C(O)C(F)(F)F.O=C(O)C(F)(F)F,55.19
2,Cc1ccc(CNC(=O)C2CCNC(=O)C2)c(OCCC(C)C)c1 (centres undefined),-137.1
3,Cc1n[nH]cc1C(=O)NCc1cccnc1N1CCc2ccccc2C1,75.05
4,CCN1CCN(c2ccc(NC(C)c3nc(C(C)C)no3)c(C)c2)CC1 (centres undefined),-29.45
5,COCC1CC2(CCN(Cc3cccc(C#N)c3)CC2)CN1C(C)C.O=C(O)C(F)(F)F.O=C(O)C(F)(F)F (centres undefined),72.4
6,Cc1cccc(C(C(=O)NCC2(O)CCCCC2)N(C)C)c1 (centres undefined),-49.85
7,CCCNC(=O)NC(=O)CNC(C)(C)c1ccc2c(c1)OCO2,-45.43
8,CC(C)Nc1nc(N2CCCC2)nc2c1CN(c1ncc(F)cn1)CC2,23.23
9,Cc1ccccc1CN1C[C@@H](CN(C)CCO)[C@@H](CO)C1,6.489
10,CN1CC[C@H](N(Cc2ccccc2)Cc2ccccc2)C[C@H](O)C1,71.85
11,O=C(O)C(F)(F)F.O=C(O)C(F)(F)F.O=C(c1cccnc1)N1CCN2C[C@H](OCc3ccccc3)C[C@H]2C1,-25.13
12,COc1c(CNCCc2c[nH]c3ccccc23)c(C)nn1C,-66.3
13,Cc1oc(-c2cccc(F)c2F)nc1CN(C)CCO,-89.89
14,CC(C)S(=O)(=O)NCC(Cc1cccc(F)c1)N1CCNC1=O (centres undefined),-68.63
15,Cc1nn(C)cc1-c1ccnc(N(C)Cc2noc(C(C)C)n2)n1,-38.19
16,Cc1ccncc1NS(=O)(=O)c1ccc(Cl)s1,-120.5
17,CCN(CC)C(=O)c1nnsc1-c1ccc(C)cc1,-12.06
18,COc1cc(S(=O)(=O)N2CCc3cc(Br)ccc32)cc(C(=O)O)c1OC,-66.42
19,Cc1cc(C)cc(C(=O)NCCS(=O)(=O)N2CCSCC2)c1,-110.6
20,Fc1ccc(CN2CCOC(Cn3cncn3)C2)c2ncccc12 (centres undefined),-95.84
21,COc1ccc(CCC(=O)NCCN2CCC(c3cccs3)CC2)cc1,74.85
22,CNS(=O)(=O)c1cccc(C(C)NCc2cccc(C)c2C)c1 (centres undefined),68.88

row,Structure (SMILES),Percent Effect [%]
1,CC(O)CN1CCC(CN(C)Cc2cc(F)cc3cccnc23)CC1 (centres undefined),86.77
2,c1ccc(-c2cc(CN3C[C@@H]4CC[C@H](C3)N(CC3CCC3)C4)on2)cc1,88.08
3,COCCn1ccnc1C1CCCN(c2ncnc3c2CCC3)C1 (centres undefined),-114.3
4,O=C(Nc1ccncc1)NC1CCN(c2ccccc2OC(F)F)C1 (centres undefined),64.77
5,CN(C)CCCNC(=O)c1nc(Cc2c(Cl)cccc2Cl)no1,-74.09
6,CC(=O)Nc1cccc(CN2CCCC2C(=O)Nc2nccs2)c1 (centres undefined),-76.05
7,Cc1nc(C2CCN(C)CC2)cc(N2CCOc3ccc(Cl)cc3C2)n1,69.39
8,NC(=O)C1Cn2ccnc2C2(CCN(C(=O)c3ccncc3)CC2)O1 (centres undefined),-59.21
9,Fc1ccc(OCc2nnc([C@H]3CCN(Cc4ccccn4)C3)o2)cc1,-10.02
10,COC(=O)NCC(=O)NCC1(c2c(F)cccc2F)CCCC1,68.39
11,Cn1cc(CN2CCC3(CC2)CCN(C(=O)c2cscn2)C3)cn1.O=C(O)C(F)(F)F,-97.69
12,Cc1ccsc1C(Cc1ccccc1)NC(=O)CSCC(N)=O (centres undefined),-15.45
13,Cn1cc(CN2CCC3(CCCCN3S(C)(=O)=O)CC2)cn1,-156.9
14,Cn1c2ccc(F)cc2c2ncn(CCN3CCOCC3)c(=O)c21,-139.8
15,O=C(O)C(F)(F)F.O=C(c1ncccn1)N1C[C@H]2CCC[C@@]2(COc2ccccn2)C1,12.48
16,CC(C)c1nncn1CCNC(=O)c1ccc(Cl)cc1O,-118.9
17,COCC(=O)N(Cc1cccc(C)c1)Cc1ccccc1OC,-1.416
18,CC(=O)NCCNC(=O)C(c1ccccc1C)N(C)C (centres undefined),-142.6
19,OC1(CNc2ccc(F)cc2)CCNCC1,9.673
20,CC(=O)N1CCN(C(=O)Cn2ccc3c(Cl)cccc32)CC1,-40.91
21,O=C(O)CCc1nc2nccc(-c3ccc(F)cc3)n2n1,-150.8
22,CCOc1ccc(Cl)cc1CCNC(=O)Cn1nc(C)ccc1=O,-103.1

row,Structure (SMILES),Percent Effect [%]
1,FC1(F)CCN(Cc2ccncc2)CC12CCN(c1cccnc1)C2.O=C(O)C(F)(F)F.O=C(O)C(F)(F)F.O=C(O)C(F)(F)F (centres undefined),15.13
2,CCc1[nH]c2c(CNc3cncc(C(=O)OC)n3)cc(C)cc2c1C,-28.2
3,O=C(NC1CC1)N1CCc2ncc(CN3CCOCC3)n2CC1.O=C(O)C(F)(F)F,-16.42
4,CC1CN(C(=O)NCCc2nc(C(C)C)no2)CCO1 (centres undefined),-93.77
5,Cc1ccccc1C(NC(=O)NCC1(CO)CC1)C1CC1 (centres undefined),-98.91
6,CCN1CC2(CC1=O)CN(Cc1ccoc1)CCN(C(=O)C(C)C)C2 (centres undefined),-77.86
7,Cc1cc(NCCC(=O)NC2CCCCC2)nc(-c2ccncc2)n1,-22.05
8,Cc1nc(C)n(CC2CN(CCCOc3ccccc3)CCO2)n1 (centres undefined),-31.23
9,O=C(O)C(F)(F)F.O=C(c1cccs1)N1CC[C@@H]2CN(C3CCOCC3)CCO[C@@H]2C1,-28.53
10,Cc1ccc(CS(=O)(=O)N2Cc3c(CN(C)C)nn(C)c3C2)cc1.O=C(O)C(F)(F)F,28.75
11,Cc1cccc(CNCC2COC3(CCCCC3)O2)c1C (centres undefined),-23.41
12,CC(C)CC(NCc1cccs1)c1ccccn1 (centres undefined),-24.93
13,Cc1cc(C)nc(CN(C)c2nc(C3CCCC3)nc3c2cnn3C)c1,-50.46
14,COc1cccc(CCC2CCCN(C(=O)c3ccccn3)C2)c1 (centres undefined),-27.65
15,CCCc1nc(CN2CCCC2Cn2cncn2)no1 (centres undefined),-44.73
16,Cc1cccc(C2CCCN2S(=O)(=O)N(C)C)n1 (centres undefined),-47.51
17,Cn1cc(CN2CCn3cc(Cn4cccn4)nc3C2)cn1.O=C(O)C(F)(F)F,-116.7
18,COc1ccc2c(ccn2CC(=O)NC[C@@H]2CCCN3CCCC[C@H]23)c1,-61.04
19,CC(C)n1nnnc1-c1ccc(NC(=O)N(C)CCN(C)C)cc1F,-66.24
20,CC1CCN(CCNC(=O)c2ccn(-c3ccccc3)n2)CC1,21.68
21,CN(C)C(=O)Cc1ccc(-c2cccc3c2CCNC3)cc1,-89.76
22,COC(=O)NCCC(=O)NCC1(c2cccc(Cl)c2)CC1,-27.72

row,Structure (SMILES),Percent Effect [%]
1,COc1cc(CN2CCCC2)ccc1OC12CCCN(CC1)C2 (centres undefined),-168.7
2,CO[C@@H]1CCN(Cc2ccccn2)[C@@H]2CN(Cc3ccco3)C[C@@H]21.O=C(O)C(F)(F)F.O=C(O)C(F)(F)F.O=C(O)C(F)(F)F,81.61
3,CN(C)CCN1CCC(CNCc2c[nH]nc2C(C)(C)C)CC1,-18.94
4,CC(=O)Nc1ccc2nc(-c3nccn3C[C@@H]3CCCO3)ccc2c1,-89.17
5,Cn1ncc2c1CN(Cc1ccccc1F)CC2COCC1CC1.O=C(O)C(F)(F)F.O=C(O)C(F)(F)F (centres undefined),-47.59
6,COc1ccc2cnn(CC(=O)NC3CCCCC3)c(=O)c2c1OC,-20.95
7,NC(=O)CNC1(c2ccc(Cl)cc2)CCCC1,-116.4
8,CC1CCN(C(CNC(=O)CCn2cccn2)c2cccs2)CC1 (centres undefined),-77
9,N#Cc1cccnc1OC1CCN(S(=O)(=O)c2ccc(F)c(Cl)c2)CC1,-120.1
10,Cc1ccc(CN2CC[C@@H]3[C@@H](CO[C@H]3CN3CCN(C)CC3)C2)cc1.O=C(O)C(F)(F)F.O=C(O)C(F)(F)F.O=C(O)C(F)(F)F,-1.718
11,CN1CCN(Cc2cccc(C#N)c2)Cc2cccnc21.O=C(O)C(F)(F)F.O=C(O)C(F)(F)F,-79.43
12,Cc1ccc(CN2CCC3(CC2)CCN(Cc2ccoc2)CC3)cc1.O=C(O)C(F)(F)F.O=C(O)C(F)(F)F,92.5
13,COC[C@H]1CN(CC2CC2)C(=O)[C@@H]2CCN(Cc3ccoc3)CC[C@H]12.O=C(O)C(F)(F)F,-86.79
14,Cc1ccc(CN(CCN(C)C)Cc2nc3ccccc3[nH]2)s1,60.93
15,COc1cc(N2CC[C@H](O)[C@@H]2Cc2ccccc2)ncn1,-143.1
16,O=c1ncn(-c2ccc(F)cc2)c2ncccc12,-138.9
17,CC1CCN(C(=O)C(C)Oc2ccc3c(c2)OCO3)CC1 (centres undefined),-27.65
18,COc1ccc(C(C)NCc2ccc(OC)c(OC)c2OC)cc1F.Cl (centres undefined),34.25
19,Cn1cc(Br)c(C(=O)NCCCn2cc(Cl)cn2)n1,-63.62
20,CC(=O)N1CCCC(C(=O)NCCc2csc(-c3ccncc3)n2)C1 (centres undefined),-77.87
21,Cc1ccsc1C(Cc1ccccc1)NC(=O)CNC(=O)C1CC1 (centres undefined),68.17

# Source: ChEMBL document CHEMBL3988442, “University of Dundee, Small-Polar-MMV Screening Library” (2021)
